TDP1 cell CPT: qHTS for Inhibitors of human tyrosyl-DNA phosphodiesterase 1 (TDP1): qHTS in cells in presence of CPT; chicken DT40 Tdp1-/-;hTDP1 cells + 20 nM CPT, ATP luminescence, 48 h; Potency, µM (top dose mostly 46.2 µM), inactives show top-dose activity change, negative = growth inhibition, usual class: inhibitors; 420,000 tested, 12% active; AID 686979, 2013; also: potency is read from the fitted curve at half-maximal effect; nearly all actives have a fitted effect of over 55% in size
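Cell growth measured by CellTiter-Glo luminescence after a minimum 48 h, 37 C compound exposure with 20 nM CPT in Tdp1-knockout DT40 cells stably expressing hTDP1, seeded 400/well; qHTS titration format.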
Six1-Eya2 inh: qHTS Assay for Inhibitors of the Six1/Eya2 Interaction; 360,000 tested, 0.56% active; activity change, % (test concentration not listed); Homeobox protein SIX1 (Homo sapiens) + Protein phosphatase EYA2 (Homo sapiens), …; AlphaScreen GST-Six1/His-Eya2 binding, biochemical; hits give low values; in the data active = activity change below about -65%; inconclusive = mostly about -30% to -63%
Target sequence (O00167 whole entry, looked up): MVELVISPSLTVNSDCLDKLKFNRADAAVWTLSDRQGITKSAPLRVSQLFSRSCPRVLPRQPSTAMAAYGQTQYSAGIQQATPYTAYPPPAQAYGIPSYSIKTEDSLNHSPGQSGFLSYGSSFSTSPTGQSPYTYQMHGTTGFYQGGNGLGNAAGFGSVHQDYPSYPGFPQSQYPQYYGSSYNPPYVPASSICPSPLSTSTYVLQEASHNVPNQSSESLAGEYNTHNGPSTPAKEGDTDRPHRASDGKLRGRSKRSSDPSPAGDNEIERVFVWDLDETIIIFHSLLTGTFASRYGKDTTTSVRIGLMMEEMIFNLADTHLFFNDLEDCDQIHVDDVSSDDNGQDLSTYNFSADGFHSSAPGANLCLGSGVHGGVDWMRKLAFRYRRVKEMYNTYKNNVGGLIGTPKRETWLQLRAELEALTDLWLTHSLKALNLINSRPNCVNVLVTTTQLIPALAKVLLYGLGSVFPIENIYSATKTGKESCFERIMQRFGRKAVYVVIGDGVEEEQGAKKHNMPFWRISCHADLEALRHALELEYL
Target sequence (Q15475 whole entry, looked up): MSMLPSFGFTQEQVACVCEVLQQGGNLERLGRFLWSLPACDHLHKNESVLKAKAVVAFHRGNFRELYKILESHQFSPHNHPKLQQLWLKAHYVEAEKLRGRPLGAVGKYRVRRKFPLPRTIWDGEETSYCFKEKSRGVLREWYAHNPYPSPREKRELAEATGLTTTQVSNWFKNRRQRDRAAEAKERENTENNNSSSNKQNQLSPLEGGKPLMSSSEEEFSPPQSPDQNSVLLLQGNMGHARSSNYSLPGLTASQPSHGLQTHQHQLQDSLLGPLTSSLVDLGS
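Six1/Eya2 binding was read as AlphaScreen signal after compounds were pinned into GST-Six1 plus His-tagged Eya2 (5X stock 250/500 nM) in pH 8.0 Tris/NaCl/TCEP buffer, beads added, then incubated 1 h, 37 C, dark.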
TDP1 cell noCPT: qHTS for Inhibitors of human tyrosyl-DNA phosphodiesterase 1 (TDP1): qHTS in cells in absence of CPT; Potency, µM (titrated, usually from 46.2 µM), for inactives: top-dose activity change, negative = growth inhibition, hits mostly inhibitors; AID 686978, 2013; DT40 Tdp1-/- hTDP1 cells, no CPT, ATP luminescence, 48 h; 420,000 tested, 15% active; also: potency is read from the fitted curve at half-maximal effect; nearly all actives have a fitted effect of over 55% in size
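Growth kinetics read by CellTiter-Glo luminescence after ≥48 hr at 37 °C. Cells: DT40 Tdp1-/- stably carrying human TDP1, 400 per well, compound exposure in the absence of CPT (DMSO vehicle).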
IL1B secr inh: qHTS for Inhibitors of Inflammasome Signaling: IL-1-beta AlphaLISA Primary Screen | THP-1 LPS/ATP IL-1B secretion, AlphaLISA, 16 h; hits give low values | activity change, % at 57.5 µM | 360,000 tested, 4.7% active; in the data active = activity change below about -50%; inconclusive = mostly about -30% to -49%
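THP-1 cells pretreated 1 hr with compounds (up to 57.5 uM final), then stimulated with LPS (250 ng/mL final) plus ATP (1.25 mM final); secreted IL-1B measured by AlphaLISA after 16 hr, decreased signal indicating inhibition.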
CtBP-E1A inh: qHTS Assay for Inhibitors of the CtBP/E1A Interaction; CtBP / adenovirus E1A interaction (AlphaScreen); AlphaScreen GST-E1A/His-CtBP binding, 1536-well; hits give low values; activity change, % (concentration not given with the values); 340,000 tested, 0.49% active; AID 651724, 2012; in the data active = activity change below about -65%; inconclusive = mostly about -30% to -63%
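In 5 uL wells, 23 nL compound meets equimolar GST-E1A and His-CtBP (5X stock 125 nM each) for 2 h, 37 °C. Beads (5X, 50 ug/mL) then 1 h, 37 °C, dark.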
TDP1 block: qHTS Assay for Inhibitors of Tyrosyl-DNA Phosphodiesterase (TDP1); Tyrosyl-DNA phosphodiesterase 1 (Homo sapiens), Q9NUW8; recombinant TDP1, AlphaScreen DNA substrate cleavage; Potency, µM (series often up to 130 µM), without a hit: at the top dose activity change, negative = inhibition, usual class: inhibitors; 350,000 tested, 0.28% active; AID 485290, 2010; also: potency is read from the fitted curve at half-maximal effect; nearly all actives have a fitted effect of over 40% in size
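Recombinant human Tdp1 (E. coli-expressed, 1 nM final) preincubated with compounds 15 min at room temperature, then 5'-biotin/3'-phosphotyrosine-FITC DNA substrate (15 nM final) added for 5 min. AlphaScreen beads (10 ug/ml final) added 10 min; cleavage lowers signal.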
* hit, by the source's call; ? = inconclusive; · = no result shown; [ ] = another dose, or the depositor's remark. The list is not random: actives were taken first. Their share in the collection is about 18%. Unless noted, calls follow the shape of the dose curve; as a rule, active = well fitted curve in the direction sought with a large enough effect; inconclusive = small, poorly fitted or top-dose-only effect, or another doubt; inactive = no such curve, though single readings can be large; an effect the other way counts as inactive or inconclusive. % is scaled to controls: 0 for no effect and ±100 for the full control effect.

SMILES	TDP1 cell CPT	Six1-Eya2 inh	TDP1 cell noCPT	IL1B secr inh	CtBP-E1A inh	TDP1 block
CCOc1ccc(NC(=O)CSc2nc3c(c(=O)n2C)SC(C)C3)cc1 (stereo unspecified)	16µM*	-11	?	18	3	1%
CCCOC(=O)c1ccc(Oc2cn[nH]c2-c2ccc(OC)cc2O)cc1	15µM*	6	21µM*	-11	-6	8%
O=C(CN1CCN(S(=O)(=O)c2cccs2)CC1)NCC1CCCCC1	-20%	5	-10%	21	6	1%[56.1 µM]
COc1ccc(C(=O)Nc2nc(OCC(F)(F)F)cnc2/C=C\c2ccccc2)c(OC)c1	21µM*	12	?	-14	-14	·
COc1ccccc1NS(=O)(=O)c1ccc(O)c(C(=O)OCC(=O)N2CCc3ccccc32)c1	-4%	-6	-6%	22	-7	·
COC(=O)[C@@]12C[C@@H](CC(=O)NCc3cccs3)C(=O)N(CCc3ccc(OC)c(OC)c3)C1=CCC(C)(C)C2	21µM*	-3	?	?	-4	·
O=C(CSCc1cc(=O)c2cc(F)ccc2[nH]1)Nc1ccccc1Cl	-26%	·	?	·	·	-5%
CN(C)c1ccc(C2Nc3ccccc3C(=O)N2CCCN2CCOCC2)cc1 (stereo unspecified)	-11%	0	-22%	7	·	-3%
CCN(CC)S(=O)(=O)c1cc(NC(=O)NCCCl)ccc1C	?	0	?	46	10	·
C[C@H](NC(=O)CC[C@H]1O[C@@H](n2ccc(=O)[nH]c2=O)[C@H](O)[C@@H]1O)C(=O)O	-4%	6	6%	3	0	·
CS(=O)(=O)N1CCC(C(=O)Nc2cccc(C(F)(F)F)c2)CC1	-2%	2	-23%	-12	9	2%
O=C(Cc1c[nH]c2ccccc12)N/N=C/c1ccc(F)cc1	16µM*	-2	21µM*	-15	0	0%
COC(=O)CSc1nnc(-c2ccco2)n1Cc1ccco1	-15%	-1	9%	31	3	-2%
O=C1CSC2(CCN(CCCN3c4ccccc4Sc4ccc(Cl)cc43)CC2)N1	24µM*	·	9.4µM*	·	·	11%
COc1cccc(Nc2ccc(Nc3cccc(OC)c3)nn2)c1	?	-17	?	-99*	-1	5%
N#CC12COC3(CCCCC3C1(C#N)C#N)OC2=N (stereo unspecified)	2.3µM*	-17	2.6µM*	-21	-21	·
Cc1nc(-c2ccc(O)c(O)c2)cs1	16µM*	-4	?	13	-3	2%
Cc1cc(C)n(CC(=O)N/N=C/c2cccs2)n1	22%	-1	-8%	-1	-5	-11%
CC(=O)c1c(Nc2cccc(F)c2)oc(C)cc1=O	-11%	24	19%	-4	6	1%
CCN(CC)S(=O)(=O)c1ccc(NCC2COc3ccccc3O2)c([N+](=O)[O-])c1 (stereo unspecified)	16µM*	-19	23µM*	-12	-19	3%
CCOC(=O)c1sc(=S)n(C)c1NC(=O)c1ccc(C(C)(C)C)cc1	?	-2	?	-28	-3	3%
C/C(=N\NC1=NCCN1)c1ccccc1	5%	12	?	-1	5	6%
COc1ccccc1CCN=C(N)NS(=O)(=O)c1ccc(C)c(C)c1	-22%	-1	1%	-19	-4	1%
c1ccc2c(-c3c[nH]c4ccccc34)c3ccccc3nc2c1	?	22	16µM*	-19	26	-12%
O=C(c1ccc(Cl)c([N+](=O)[O-])c1)N(Cc1ccc(F)cc1)C1CCS(=O)(=O)C1 (stereo unspecified)	6%	-16	?	-95*	-2	-1%
SMILES	TDP1 cell CPT	Six1-Eya2 inh	TDP1 cell noCPT	IL1B secr inh	CtBP-E1A inh	TDP1 block
CCCc1nc([N+](=O)[O-])c(S(=O)(=O)c2ccccc2)n1CC(C)C	16µM*	7	3.3µM*	-100*	-17	5%
O=S(=O)(c1ccc2c(c1)CCC2)N1CCNCC1	2%	6	-16%	-6	-1	-4%
O=C(Nc1c(C(=O)N2CCN(c3ccc(F)cc3)CC2)oc2ccccc12)c1c(F)cccc1F	?	·	?	·	·	7%
CN1CCN(c2oc(-c3ccccc3)nc2S(=O)(=O)c2ccccc2)CC1	5%	9	4%	4	3	0%
Cc1cc(-c2nn(-c3ccccc3)cc2/C=C2\SC(N)=NC2=O)ccc1OC(C)C	?	-1	?	-8	1	-5%
Cc1c(OCC(=O)N2CCC(C(N)=O)CC2)ccc2c3c(c(=O)oc12)CCCC3	-14%	7	-27%	-16	0	·
COc1ccccc1N1CCN(C(=O)Cn2ncc3c(=O)oc4ccc(C)cc4c32)CC1	-27%	·	?	·	·	6%
CN(CC(=O)Nc1ccccc1Cl)S(=O)(=O)c1ccc(C(=O)N2CCOCC2)s1	15µM*	·	?	·	·	-1%
Cn1c(=O)c2c(-c3cccc(Br)c3)n(C(C)(C)CO)cc2n(C)c1=O	?	·	?	·	·	9%
O=C(NC(C(=O)N/N=C/c1ccccc1)c1n[nH]c(=O)c2ccccc12)c1ccccc1 (stereo unspecified)	-5%	-7	0%	7	-1	7%
CCOc1ccc(NC(=O)c2sc3nc4c(cc3c2N)CCCCCC4)cc1	8.2µM*	·	?	·	·	·
O=C(Nc1nnc(C23CC4CC(CC(C4)C2)C3)s1)c1ccc(N2C(=O)CCC2=O)cc1	?	-3	26µM*	5	3	45µM*
COC(=O)c1nn(-c2cccc(Cl)c2)cc(OC)c1=O	-12%	-13	10%	23	-16	·

Screening results: PubChem BioAssay, National Center for Advancing Translational Sciences (NCATS)
